Hits are enriched below; roughly 11% of the tested compounds scored in any of these assays.
FLuc inh: Firefly luciferase inhibition profiling of diverse chemical library using quantitative high-throughput screening | Luciferin 4-monooxygenase (Photinus pyralis), P08659 | purified P. pyralis luciferase, luminescence, biochemical | Potency, µM (highest dose often 115 µM), actives largely listed as inhibitors | hit rate 2.5% among 76,000 | AID 1347043, 2019; active = well fitted curve in the direction sought with a large enough effect; inconclusive = small, poorly fitted or top-dose-only effect, or another doubt; inactive = no such curve, though single readings can be large; an effect the other way counts as inactive or inconclusive; also: % is scaled to controls: 0 for no effect and ±100 for the full control effect; nearly all actives have a fitted effect of over 65% in size
Target sequence (P08659 whole entry, looked up): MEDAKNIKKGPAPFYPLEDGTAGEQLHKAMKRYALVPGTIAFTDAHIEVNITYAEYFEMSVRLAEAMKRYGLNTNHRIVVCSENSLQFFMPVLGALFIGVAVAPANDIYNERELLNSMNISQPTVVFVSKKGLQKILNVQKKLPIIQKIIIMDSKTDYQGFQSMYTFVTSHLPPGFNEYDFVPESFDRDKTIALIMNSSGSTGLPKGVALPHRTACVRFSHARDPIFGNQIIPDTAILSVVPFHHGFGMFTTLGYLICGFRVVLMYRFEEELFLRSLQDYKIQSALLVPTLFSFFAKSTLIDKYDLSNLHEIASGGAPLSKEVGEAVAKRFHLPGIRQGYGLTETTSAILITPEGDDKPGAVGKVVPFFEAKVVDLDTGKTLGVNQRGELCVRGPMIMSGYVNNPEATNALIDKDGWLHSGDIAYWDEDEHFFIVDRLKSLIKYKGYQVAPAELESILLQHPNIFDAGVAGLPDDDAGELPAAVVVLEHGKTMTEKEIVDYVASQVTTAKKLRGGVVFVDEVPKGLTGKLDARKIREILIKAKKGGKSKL
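Purified P. pyralis luciferase (10nM final) in 50mM Tris acetate pH 7.5, 10mM Mg acetate, 0.01% Tween-20, 0.05% BSA with 10uM D-luciferin and 10uM ATP. Compounds titrated qHTS. Luminescence imaged on CCD.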
HEK cytotox: Cytotoxic Profiling in HEK 293 Cell Line of Diverse Libraries Using Quantitative High-Throughput Screening | HEK 293 viability, ATP luminescence (CellTiter-Glo), 48-72 h | Potency, µM (doses to about 115 µM), for inactives: at the top dose activity change, negative = cytotoxicity, actives largely listed as inhibitors | hit rate 6.6% among 94,000 | AID 1345083, 2018; active = well fitted curve in the direction sought with a large enough effect; inconclusive = small, poorly fitted or top-dose-only effect, or another doubt; inactive = no such curve, though single readings can be large; an effect the other way counts as inactive or inconclusive; also: % is scaled to controls: 0 for no effect and ±100 for the full control effect; nearly all actives have a fitted effect of over 60% in size
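CellTiter-Glo luminescence (cellular ATP) was read after 48 or 72 hr of compound exposure at 37 degree Celsius. Cells were HEK 293 plated at 250 cells/well.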
hNpr1 antagonist: Natriuretic polypeptide receptor (hNpr1) antagonism - Primary qHTS; HEK293 hNpr1 GloSensor cGMP, ANP-stimulated luminescence; Potency, µM (titrated, usually from 46.3 µM), inactives show at the top dose activity change, negative = inhibition, most hits filed as inhibitors; hit rate 1.6% among 76,000; AID 1347048, 2019; also: % is scaled to controls: 0 for no effect and ±100 for the full control effect; nearly all actives have a fitted effect of over 60% in size
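Compound pre-incubated 30 min at room temperature on GloSensor-loaded HEK293 cells stably carrying hNpr1 and the pGS-40F cGMP biosensor. Stimulation uses hNppA at 0.1 nM final; luminescence is taken at baseline and 20 min post-agonist.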
3T3 cytotox: Cytotoxic Profiling in NIH 3T3 Cell Line of Diverse Libraries Using Quantitative High-Throughput Screening. NIH 3T3 viability, CellTiter-Glo ATP luminescence, 48-72 h. hit rate 4.3% among 94,000. Potency, µM (highest dose often 96.7 µM), for inactives: at the top dose activity change, negative = cytotoxicity, usual class: inhibitors. AID 1345082, 2018; active = well fitted curve in the direction sought with a large enough effect; inconclusive = small, poorly fitted or top-dose-only effect, or another doubt; inactive = no such curve, though single readings can be large; an effect the other way counts as inactive or inconclusive; also: % is scaled to controls: 0 for no effect and ±100 for the full control effect; nearly all actives have a fitted effect of over 55% in size
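Cytotoxicity is measured as loss of cellular ATP: NIH 3T3 cells (400/well) are exposed to compound for 48 or 72 hr at 37 °C, then CellTiter-Glo luminescence is imaged after 10 min at room temperature.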
NPR1 antag cnf: Natriuretic polypeptide receptor (hNpr1) antagonism - Confirmation; shares compounds with hNpr1 antagonist; HEK293 hNpr1 cGMP GloSensor luminescence, ANP-stimulated; Potency, µM (top dose mostly 57.6 µM), inactives show top-dose activity change, negative = inhibition, hits mostly inhibitors; hit rate 76% among 1,400; also: nearly all actives have a fitted effect of over 70% in size
Npr2 selectivity: Natriuretic polypeptide receptor (hNpr2) antagonism - Subtype selectivity assay | shares compounds with hNpr1 antagonist | AID 1347046, 2019 | HEK293 hNpr2 GloSensor cGMP luminescence, CNP-stimulated | Potency, µM (highest dose often 57.6 µM), for the others: at the highest dose activity change, negative = inhibition, most hits filed as inhibitors | hit rate 67% among 1,400; also: nearly all actives have a fitted effect of over 70% in size
FLuc counter: Natriuretic polypeptide receptor (hNpr1) antagonism - Confirmation firefly luciferase (FLuc) inhibition counterscreen; shares compounds with hNpr1 antagonist; purified FLuc enzyme, luminescence, Km substrate; Potency, µM (doses to about 57.6 µM), without a hit: at the top dose activity change, negative = inhibition, actives largely listed as inhibitors; hit rate 0.7% among 1,400; AID 1347047, 2019; active = well fitted curve in the direction sought with a large enough effect; inconclusive = small, poorly fitted or top-dose-only effect, or another doubt; inactive = no such curve, though single readings can be large; an effect the other way counts as inactive or inconclusive; also: 0% is about no effect
GloSensor cGMP: Natriuretic polypeptide receptor (hNpr1) antagonism - Counterscreen GloSensor control cell line. hit rate 69% among 1,400. AID 1347051, 2019. shares compounds with hNpr1 antagonist. Potency, µM (top dose mostly 57.6 µM), inactives show at the highest dose activity change, negative = inhibition, actives largely listed as inhibitors. HEK293 GloSensor cGMP, SNP-stimulated, luminescence; also: % is scaled to controls: 0 for no effect and ±100 for the full control effect; nearly all actives have a fitted effect of over 70% in size
Numbers without * were called inactive; i = inactive; ? = inconclusive; · = not tested or not shown; [ ] = remark or other dose. Unless noted, calls follow the shape of the full dose curve. Potency is read from the fitted curve at half-maximal effect.

SMILES | FLuc inh | HEK cytotox | hNpr1 antagonist | 3T3 cytotox | NPR1 antag cnf | Npr2 selectivity | FLuc counter | GloSensor cGMP
O=C(Nc1ccccc1)N1[C@H]2CC[C@@H]1c1cncnc1C2 | i | -0.5% | 0.2% | i | · | · | · | ·
CN1CCCC(C(=O)N2C3CCC2CN(Cc2cccnc2)C3)C1 (centres undefined) | · | -22.7% | · | 2.6% | · | · | · | ·
CC[C@H]1CN2CC[C@H]1C[C@@H]2CN(Cc1cccs1)Cc1cccs1 | i | 44.7µM* | ? | 44.7µM* | ? | ? | 2.8%[86.2 µM] | 4.3%[86.2 µM]
COCCn1c(C)cc(C(=O)N2[C@H]3CC[C@@H]2c2cnc(-c4ccc(F)cc4)nc2C3)c1C | i | 25.1µM* | 11.2µM* | ? | 12.2µM* | 15.3µM* | 1.4% | 13.7µM*
O=C1Nc2ccccc2C12CCN(Cc1ccc(F)cc1)CC2 | · | ? | · | -6.9% | · | · | · | ·
COc1ccc(CNC(=O)N2[C@H]3CC[C@@H]2c2cnc(-c4ccccc4)nc2C3)cc1 | i | ? | 12.6µM* | -43.2% | 19.3µM* | 19.3µM* | 1.6% | 13.7µM*
COc1cc2c(cc1Oc1ccccc1)NC(=O)C21CCN(c2cnccn2)CC1 | i | ? | -20.7%[70.6 µM] | ? | ? | ? | 3.0%[86.2 µM] | ?
CC[C@H]1CN2CC[C@H]1C[C@@H]2CNS(=O)(=O)c1cccs1 | i | -0.9%[172 µM] | 0.3%[70.6 µM] | 1.3%[174 µM] | · | · | · | ·
O=C(C1CCCCC1)N1[C@H]2CC[C@@H]1c1cnc(-c3ccc(F)cc3)nc1C2 | i | -34.4% | 6.31µM* | -30.4% | 9.68µM* | 10.9µM* | 5.2% | 9.68µM*
CCC(CC)c1cc([C@H]2CN3CC[C@H]2C[C@@H]3CNS(=O)(=O)c2cccs2)nc(-c2ccncc2)n1 | i | ? | 14.1µM* | 20µM* | 21.7µM* | 10.9µM* | 4.6% | -14.6%
COc1ccc(C2(C(=O)N3CCC4(CC3)c3nccn3-c3ccccc3CN4C)CC2)cc1 | i | ? | 8.91µM* | -14.5% | 17.2µM* | 5.44µM* | 1.6% | 7.1%
O=C(CC1CCCC1)N1[C@H]2CC[C@@H]1c1cnc(-c3ccccc3)nc1C2 | i | ? | 5.62µM* | -26.5% | 10.9µM* | 12.2µM* | 2.5% | 10.9µM*
O=C1Nc2ccccc2C12CCN(Cc1ccc(C(F)(F)F)cc1)CC2 | · | ? | · | ? | 24.3µM* | 24.3µM* | -0.9% | 24.3µM*
O=S(=O)(NC[C@H]1C[C@@H]2CCN1C[C@@H]2CN1CCCCC1)c1ccccc1 | i | ? | 8.3%[70.6 µM] | -15.7%[174 µM] | · | · | · | ·
O=C(C1CCC1)N1[C@H]2CC[C@@H]1c1cnc(-c3ccccc3)nc1C2 | i | ? | ? | -20.6% | · | · | · | ·
Cc1ccsc1C(=O)N1[C@H]2CC[C@@H]1c1cnc(-c3ccc(F)cc3)nc1C2 | i | ? | 5.62µM* | ? | 7.69µM* | 7.69µM* | 1.1% | 6.11µM*
COc1ccc(C(=O)N2[C@H]3CC[C@@H]2c2cnc(-c4ccc(F)cc4)nc2C3)cc1F | i | -0.4% | ? | -11.2% | · | · | · | ·

Screening data (PubChem BioAssay)
